# Results: ChEMBL document CHEMBL3988442, “University of Dundee, Small-Polar-MMV Screening Library” (2021)
# Target: AMP-activated protein kinase, AMPK (Homo sapiens) (UniProt P54646+O43741+P54619+Q9UGJ0+Q9Y478+Q13131+Q9UGI9)
# Assay: AMP-dependent Kinase enzyme assay. An in vitro enzyme assay that detects ADP turnover that is directly proportional to AMPK activity. This uses naive AMPK that is activated during the assay with MK-8722
# Assay type: functional
# Design: scale not given: direction of the effect not stated beside the values
# Conditions: 30 µM
row,Structure (SMILES),Percent Effect
1,O=C(NCC1CCOC1)c1cc(-c2ccc(Cl)cc2)n[nH]1 (stereo not given),1%
2,CN(CCO)Cc1cc(Cl)ccc1OCC(O)CN1CCCCCC1 (stereo not given),0.752%
3,CC(c1nc(-c2cccnc2)no1)N(C)CCCOc1ccccc1 (stereo not given),-4.41%
4,CC(CN1CCOC1=O)NC(=O)c1cccc2cc[nH]c12 (stereo not given),8.07%
5,Cc1cnn(C2CCCN(C(=O)c3cc(-c4cccs4)n[nH]3)C2)c1 (stereo not given),-1.86%
6,Cc1nc(NC2(CN3CCCCC3)CCCCC2)c2cnn(C)c2n1,5.76%
7,O=C(CNC(=O)c1ccccc1F)NCc1ccccn1,0.147%
8,Cc1cc(NC(=O)N2CCN(c3cccs3)CC2)ccc1C(N)=O,6.86%
9,CSc1ccc(NC(=O)Cn2cc(NC(C)=O)cn2)cc1,-11.9%
10,COc1ccc(Br)cc1S(=O)(=O)N(C)Cc1ccc(N(C)C)cc1,-1.52%
11,CNC(=O)C1CCCN(C(=O)c2cncs2)C1 (stereo not given),4.55%
12,Cc1ccccc1C(=O)NCC(=O)NCc1ccccn1,17.3%
13,O=C(C1CC(c2ccccc2)=NO1)N1CCc2ccccc21 (stereo not given),13.9%
14,C[C@H](N)C(=O)N1CCC(c2[nH]ncc2-c2ccccc2)CC1,-8.96%
15,CC1(C)CC1(C(=O)N1CC(c2cccnc2)C1)c1ccccc1F (stereo not given),-6.17%
16,O=C(CC1CCCC1)NCCS(=O)(=O)N1CCN(c2ccccc2)CC1,-7.22%
17,O=C(CCn1cc(Cl)cn1)N1CCCC(O)(CO)CC1 (stereo not given),-3.36%
18,CCn1ncnc1C1CC(=O)NCc2nc(N3CCOCC3)sc21 (stereo not given),-10.6%
19,Clc1snnc1CN(Cc1cccs1)C1CC1,3.68%
20,Cc1c(F)cccc1S(=O)(=O)N(C)CC(C)O (stereo not given),1.59%

row,Structure (SMILES),Percent Effect
1,COCC1(C(=O)N[C@H]2CN(c3noc(C)n3)C[C@@H]2C2CC2)CCC1,-1.21%
2,CCN(Cc1ccc(N(C)C)cc1)S(=O)(=O)c1cc(Br)ccc1OC,-8.72%
3,Cc1c(CN2Cc3nccn3CC2c2ccccc2)cnn1C (stereo not given),7.11%
4,CN(CCC#N)C(=O)Cn1cnc2c(Br)cccc2c1=O,2.35%
5,O=C1NCCCCC1NC(=O)N1CCc2ccccc21 (stereo not given),-3.02%
6,Cc1ccc(N2CCC(c3cc(Cc4ccccc4)n[nH]3)CC2)nn1,10.9%
7,CCC(C)c1csc(NC(=O)c2sc(-c3nnc[nH]3)nc2C)n1 (stereo not given),12.2%
8,CCn1cc(NC(=O)c2cccc(CN3C[C@@H](C)O[C@@H](C)C3)c2)nn1,1.85%
9,CC(C)C(C(=O)N(C)C)c1cccc(Cl)c1 (stereo not given),6.38%
10,O=S(=O)(c1cn[nH]c1)N1CCC(O)(CN2CCOCC2)C1 (stereo not given),3.92%
11,COCC[C@]1(O)CCN(CC(=O)NCc2ccccn2)C[C@H]1C,9.06%
12,Cn1c(N2CC[C@H](O)C2)nc2cc(C(N)=O)ccc21,21.4%
13,CC(C)N1CC(c2ccnc(Nc3nccs3)n2)C1,13.4%
14,C[C@@H]1CN(Cc2cc3ccccc3n2C)CC[C@]1(C)O,5.04%
15,COc1cccc2ccc(N3CCC(O)(c4ccc(C)cn4)CC3)nc12,11.8%
16,COCCC1(C(=O)O)CCN(c2cc(C)c3ccccc3n2)CC1,3.32%
17,Cc1cc(N(C)C)nc(N2CCn3c(C)nnc3C2)n1,-2.14%
18,O=C1NCCCC12CCN(Cc1ccc(-c3ccccc3)s1)C2 (stereo not given),6.83%
19,CCOC(=O)CC1CCCCN1C(=O)c1cccc2ccnn12 (stereo not given),-6.64%
20,Cc1ccc(C(=O)NCc2cc(F)ccc2N2CCCN(C)CC2)o1,9.19%
